# Laboratory results from PubChem BioAssay (EPA / NIEHS).
# Results filed as inconclusive are left out. Activity calls are given as the source filed them. Rule for the calls: active = hit-call score of the fitted dose curve at least 0.9, where 1 is the maximum; inconclusive = response in the unintended direction; inactive = score below 0.9.
# Assay: Tanguay_ZF_120hpf_PE_legacy: (Legacy) Oregon State University Tanguay Lab 120 Hour Post-fertilization zebrafish Assay for Pericardial Edema (AID 2283640);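 for AC50: potency for increased incidence of pericardial edema versus DMSO baseline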
# Method: Tanguay_ZF_120hpf_legacy is a whole embryo, multiplexed endpoint assay using zebrafish larvae exposed for 120 hours post fertilization on a 96-well plate.Tanguay_ZF_120hpf_PE_legacy is one of one assay component(s) measured or calculated from the Tanguay_ZF_120hpf_legacy assay. It is designed to make measurements of zebrafish development as detected with brightfield microscopy of developing zebrafish embryos.Data from the assay component Tanguay_ZF_120hpf_PE_legacy was analyzed into 1 assay endpoints. This assay endpoint, Tanguay_ZF_120hpf_PE_legacy, was analyzed in the positive analysis fitting direction relative to DMSO as the negative control and baseline of activity. Using a type of morphology reporter, gain-of-signal activity can be used to understand changes in developmentals as they relate to the whole embryo. To generalize the intended target to other relatable targets, this assay endpoint is annotated to the zebrafish development intended target family, where the subfamily is embryonic morphogenesis.
# Zebrafish husbandry: Tropical 5D wild-type adult zebrafish were housed in at an approximate density of 1000 per 100 gallon tank at the Sinnhuber Aquatic Research Laboratory, Oregon State University, Corvallis, OR. Each tank was kept at standard laboratory conditions of 28C on a 14-h light/10-h dark photoperiod in fish water consisting of reverse osmosis water supplemented with a commercially available salt (Instant Ocean). Spawning funnels were placed into the tanks the night prior, and embryos were collected and staged. […] Ten microliters of each row of dilution plate 2 was added to 2 exposure plates. The final DMSO concentration used was 0.64% (vol/vol). Thirty-two embryos were also exposed to 5uM trimethyltin chloride (positive control). Plates were sealed to prevent evaporation and foil covered to reduce light exposure and kept in a 28C incubator. Embryos were statically exposed until 120 hpf. At 24 hpf, embryos were assessed for photomotor response using a custom photomotor response analysis tool (PRAT) and for developmental toxicity endpoints (MO24: mortality at 24 hpf, DP: developmental progression, SM: spontaneous movement, and NC: notochord distortion). At 120 hpf, locomotor activity was measured using Viewpoint Zebralab and assessed for 18 endpoints. Zebrafish acquisition and analysis program (ZAAP), a custom program designed to inventory, acquire, and manage zebrafish data, was used to collect developmental endpoints as either present or absent (i.e., binary responses were recorded). If mortality occurred for an embryo (at either 24 or 120 hpf), the non-mortality endpoints were not measured.
Structure (SMILES),outcome,AC50
CCOc1ccc2c(c1)C(C)=CC(C)(C)N2,inactive,–
CC(=O)OCCOCCOCCOC(C)=O,inactive,–
CCCCCCOCCO,inactive,–
NCC1(Cc2noc(=O)[nH]2)CCCCC1,inactive,–
CCOC(=O)CCC(=O)OCC,inactive,–
Cc1cc(NC(=O)C(=O)O)cc(C)c1Oc1ccc(O)c2c1CCC2,inactive,–
CCCCC(CC)COC(=O)CC(C(=O)OCC(CC)CCCC)S(=O)(=O)O (stereo not given),inactive,–
CC1(C)CC(N=C=O)CC(C)(CN=C=O)C1 (stereo not given),inactive,–
CC(C)(C)c1cc(O)c(C(C)(C)C)cc1O,–,34.3 µM (active)
CCCc1cc(=O)[nH]c(=S)[nH]1,inactive,–
O=C(N[C@@H](Cc1ccccc1)[C@@H](O)C(=O)N1C[C@@H](O)[C@@H](O)C1)c1cc2cc(Cl)ccc2[nH]1,inactive,–
NC(=O)Cn1c(=O)cc(CCN2CCN(c3nccc4sccc34)CC2)c2ccc(F)cc21,inactive,–
CCCCCCCCCCO,inactive,–
Cc1cccc(C)c1O,inactive,–
CCCCCC(=O)O,inactive,–
CC(C)c1ccc(C(=O)N=C(N)N)cc1S(C)(=O)=O,inactive,–
CC(=O)OC/C=C(\C)CCC=C(C)C,inactive,–
CNC(=O)[C@H]1O[C@@H](n2cnc3c(NCc4cc(Cl)ccc4OCc4cc(C)no4)ncnc32)[C@H](O)[C@@H]1N,inactive,–
CC1=C(/C=C/C(C)=C/C=C/C(C)=C/CO)C(C)(C)CCC1,inactive,–
O=C(OCCCCCOC(=O)c1ccccc1)c1ccccc1,inactive,–

Structure (SMILES),outcome,AC50
CC(=O)Oc1ccccc1C(=O)O,inactive,–
Cc1ccc(C)c(O)c1C,inactive,–
CC(=O)C(C)=CC1C(C)=CCCC1(C)C (stereo not given),inactive,–
CN1CCN(Cc2cc(-c3ccc4[nH]c(=O)oc4c3)co2)[C@@H](c2ccc(F)cc2)C1,inactive,–
CCCCCCCCCCC,inactive,–
O=c1[nH]cc(F)c(=O)[nH]1,inactive,–
CCCCCCCC=O,inactive,–
COc1cc(S(=O)(=O)O)c(C)cc1N=Nc1c(O)ccc2cc(S(=O)(=O)O)ccc12,inactive,–
Cc1ccc(Cl)cc1,inactive,–
CCCCN(CCCC)CCCC,inactive,–
C=CCOC(=O)c1ccccc1C(=O)OCC=C,–,46.9 µM (active)
CCCCCCC(=O)OCC,inactive,–
Oc1ccc2c(c1)OC[C@@H](N1CCC(O)(c3ccc(F)cc3)CC1)[C@H]2O,inactive,–
Oc1ccc2ccccc2c1N=Nc1ccccc1,–,35.2 µM (active)
Cc1ccc2ncccc2c1,inactive,–
CCCCCCCCCCCCCCCCCC(=O)O,inactive,–
CC1(C)NC(=O)NC1=O,inactive,–
Clc1cc(Cl)c(Cl)cc1Cl,inactive,–
Cc1cc(=O)[nH]c(=S)[nH]1,inactive,–
Cc1ccccc1Cl,inactive,–
